Screening results deposited in PubChem BioAssay by Broad Institute.
Only a sample is shown.
aSyn UTR act: Activators via SNCA 5'UTR binding, MLPCN. alpha-synuclein 5'UTR reporter, activators screen. activity score, % (tested at 7.5 µM), hits read low. hit rate 7.1% among 300,000. AID 1814, 2009; in the data active = activity score below about -60%
Numbers without * were called inactive.

SMILES	aSyn UTR act
COc1ccc(C=Nc2cccc3c(=O)[nH][nH]c(=O)c23)c2ccccc12	-67*
COCCN=C1Sc2nc3cc(C)c(C)cc3cc2CN1Cc1cccs1	-78*
O=C(Nc1ccccc1)Nc1nnc(-c2ccccc2)s1	-162*
COc1cc(OC)cc(-c2nc3cc(C)ccc3o2)c1	-216*
CCCCN(C)C(=S)Nc1ccc2nc(N3CCN(CC)CC3)cc(C)c2c1	-70*
O=C(Nc1ccc(CN2CCOCC2)cc1)c1cccs1	-145*
O=C1c2ccccc2C(=O)C1c1nccc2ccccc12	99
CN(C)c1ccc(NC(=O)Nc2ccc3c(c2)nnn3C)cc1	-109*
CSc1ccc2c(c1)N(CCC1CCCCN1C)c1ccccc1S2 (stereo not drawn)	110
CCc1ccc2nc3nc(C)cc(C)c3c(N)c2c1	-391*
O=C(Nc1ccc2c(c1)OCCO2)c1ccccc1	-98*
CCOC(=O)N/N=C1\CCc2ccccc21	-102*
c1ccc2c(Nc3nnc(-c4ccncc4)s3)cccc2c1	-186*
O=C(Nc1ccc(Cl)c(Cl)c1)C1=Cc2ccccc2OC1	-202*
Cc1ccc(OCCn2nc3ccccc3n2)c(C)c1	-90*
O=[N+]([O-])c1cccc(/C=C/c2nc3ccc([N+](=O)[O-])cc3[nH]2)c1	-152*
COc1cc(OC)cc(-c2nc(-c3ccc(Br)cc3)no2)c1	-164*
O=S(=O)(c1ccc(-c2nc3ccccc3s2)cc1)N1CCCC1	-118*
O=C(Nc1ccc(N2CCOCC2)c(Cl)c1)c1ccc(F)cc1	-140*
O=C(NCCC1=CCCCC1)c1coc(=O)c(Br)c1	-65*
O=C(Nc1cccc(F)c1)c1ccc2ncsc2c1	-204*
CN(C)c1ccc(/C=C2\CCCCC2=O)cc1	-104*
CCN(CC)S(=O)(=O)c1cccc(C(=O)N[C@H](C(=O)Nc2nc3ccc(F)cc3s2)C(C)C)c1	-83*
CCOc1ccc(NC(=O)c2cccs2)c([N+](=O)[O-])c1	-219*
Cc1ccc(C(=O)N/C(=C\c2ccccc2)C(=O)OCc2ccccc2)cc1	-122*
SMILES	aSyn UTR act
Cc1ccc2cc(NC(=O)c3ccccc3)ccc2n1	-85*
COc1ccc2nc(-c3ccccc3)[nH]c2c1	-71*
CCOC(=O)/C(C#N)=C/c1cc(C)n(-c2ccc(C)cc2)c1C	-130*
CC1CCc2c(C(=O)Nc3ccccn3)csc2C1 (stereo not drawn)	-116*
Cc1sc(NC(=S)NC(=O)c2ccco2)c(C(N)=O)c1C	-92*
CCCNC(=O)c1ccc(-c2nc3ccccc3s2)s1	79
COc1cccc(-c2nnc(-c3ccc(C(F)(F)F)cc3)o2)c1OC	-125*
O=C(N/N=C/c1ccc2c(c1)OCO2)c1ccc2c(c1)OCO2	-91*
O=C(C1COc2ccccc2O1)N1CCc2ccccc21 (stereo not drawn)	-106*
CC(/C=N/NC(=O)c1ccccn1)=C\c1ccco1	-75*
O=C(Nc1c(C(=O)Nc2ccc3c(c2)OCCO3)cnn1-c1ccccc1Cl)c1ccco1	-102*
COc1cc2c(cc1OC)CN(c1ccc(C(F)(F)F)cn1)CC2	-157*
O=C(Nc1ccccc1O)c1cc2cc(Br)ccc2oc1=O	-124*
O=C(Nc1ccccc1N1CCCC1)c1ccc([N+](=O)[O-])o1	-112*
COC(=O)c1c(NC(=O)c2ccc(OC(C)C)cc2)sc2c1CC(C)(C)NC2(C)C	103
CCc1cc(C=NC2CCCCC2)c(O)s1	-174*
CCCCOc1ccc(C(=O)C(CN2CCOCC2)c2ccccc2)cc1 (stereo not drawn)	-134*
CCCn1nnc(NC(=O)c2ccc(-c3ccccc3)cc2)n1	-218*
CC(=O)N1CCc2cc(N=NC3=C(O)CC(C)(C)CC3=O)ccc21	-95*
COc1cc(/C=N/NC(=O)c2ccoc2C)ccc1O	-67*
CCOC(=O)c1ccc(NC(=O)N(CC)CC)cc1	-115*
COC(=O)C1C(=O)c2c([nH]c(C(=O)OC3CCCCCC3)c2C)CC1C (stereo not drawn)	-115*
CCn1cc(C(=O)NCCCN(C)C)c(=O)c2cc(F)c(N3CCN(C)CC3)cc21	-65*
CCOC(=O)c1sc(NC(=O)Nc2ccccc2Cl)cc1C	-95*
O=C(Nc1ccc(C(=O)N2CCOCC2)cc1)Nc1cccc(Cl)c1	-139*
SMILES	aSyn UTR act
Cc1cccc(Nc2nc(N)nc(CSC(=S)N3CCOCC3)n2)c1	-108*
COc1ccccc1C(=O)N(CCC1CCCN1C)c1nc2ccccc2s1 (stereo not drawn)	-103*
COC(=O)Nc1nc2ccc(Br)cc2s1	-148*
Cc1ccc2sc(-c3ccc(NC(=O)/C=C\C(=O)O)cc3)nc2c1	-96*
Cc1csc(NC(=O)c2sc3nc(-c4cccs4)ccc3c2N)n1	-228*
c1csc(CSc2nc3ccccc3s2)c1	-280*
COc1ccc(-c2cc(C(=O)Nc3cc(Br)ccc3O)no2)cc1	-107*
